According to PubChem BioAssay:
Activity calls are given as the source filed them.

Tests used:
[1] = tested on: Plasmodium falciparum Sir2 (PF13_0152, Sir2A); assay: pfSir2 binders on small-molecule microarrays, primary screen, biochemical, small-molecule microarray, 635 nm fluorescence (AID 1098); details: small-molecule microarray binding, fluorescence 635 nm; higher = more signal;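 further: score merges spot fluorescence intensity with its signal-to-noise ratio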
[2] = small-molecule microarray binders of probe aDKK1, primary screen, biochemical, biotinylated probe, 635/667 nm fluorescence (AID 1099); details: higher = more signal;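 further: score merges 667nm spot fluorescence with signal to noise across triplicate slides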
[3] = small-molecule microarray binders of probe aCHRDL2, primary screen, biochemical, biotinylated probe, 635/667 nm fluorescence (AID 1100); details: higher = more signal
[4] = splicing luciferase reporter signal modulators, primary screen, spliceosome inhibition project, cell-based, HEK293, splice +/- reporter (AID 1101); details: luminescence, 24 h, higher = more signal, called active from +8 up or from −8 down;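 further: HEK293 cells carrying a splicing-competent luciferase reporter gene; test concentration not given here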
[5] = target: Fibroblast growth factor 10 (Homo sapiens) (UniProt O15520); assay: FGF10 binders on small-molecule microarrays, primary screen, biochemical, small-molecule microarray, 635 nm fluorescence (AID 1102); details: FGF10 binding, fluorescence 635 nm, higher = more signal
[6] = tested on: glycogen synthase kinase-3 (GSK3A per assay name; protocol says GSK3B); assay: GSK3 binders on small-molecule microarrays, primary screen, biochemical, small-molecule microarray, 635 nm fluorescence, GSK3A (AID 1103); details: small-molecule microarray binding, fluorescence 635 nm; higher = more signal; further: the record names both GSK3A and GSK3B
[7] = target: Epidermal growth factor receptor (Homo sapiens) (UniProt P00533); assay: EGFR binders on small-molecule microarrays, primary screen, biochemical, small-molecule microarray, 635 nm fluorescence (AID 1104); details: EGFR binding, higher = more signal;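 further: score merges 667 nm emission intensity with spot signal to noise over triplicate slides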
[8] = target: Follistatin-related protein 3 (Homo sapiens) (UniProt O95633); assay: FSTL3 binders on small-molecule microarrays, primary screen, biochemical, small-molecule microarray, 635 nm fluorescence (AID 1105); details: FSTL3 binding, higher = more signal;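 further: score merges emission near 667 nm and signal to noise per printed spot across three slides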
[9] = target: Dickkopf-related protein 1 (Homo sapiens) (UniProt O94907); assay: DKK1 binders on small-molecule microarrays, primary screen, biochemical, small-molecule microarray, 635 nm fluorescence scan (AID 1106); details: DKK1 binding, higher = more signal;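 further: score merges emission near 667 nm with signal to noise over three replicate slides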
[10] = tested on: Inhibin beta A chain (activin A); assay: INHBA (activin A) binders on microarrays, primary screen, biochemical, small-molecule microarray, 635 nm fluorescence scan (AID 1107); details: small-molecule microarray binding, higher = more signal;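 further: mouse activin A protein probed at 4.33 µg/mL on printed slides; score merges bound-protein fluorescence near 667 nm with spot signal-to-noise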
[11] = tested on: Human papillomavirus type 1a protein E7 (residues 44-93); assay: HPV1a E7 fragment binders on microarrays, primary screen, biochemical, small-molecule microarray, residues 44-93, 635 nm fluorescence (AID 1108); details: small-molecule microarray binding, fluorescence 635 nm; higher = more signal;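 further: E7 fragment applied at 1 µg/mL in TBST for 1 h at 4 C; score combines spot fluorescence with its signal to noise ratio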
[12] = modulators of HCV replicon luciferase signal, primary screen, HCV replication inhibitor project, Huh7 cells, luciferase reporter (AID 1109); details: 48 h, higher = more signal;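 further: huh7 hepatoma cells harbouring a luciferase neomycin HCV replicon reporter; luciferase luminescence as measure of HCV replicon replication; test concentration not given here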
[13] = target: Left-right determination factor 2 (Homo sapiens) (UniProt O00292); assay: LEFTY2 binders on small-molecule microarrays, primary screen, biochemical, small-molecule microarray, 635 nm fluorescence scan (AID 1110); details: LEFTY2 binding, higher = more signal
[14] = target: Calmodulin-1 (Homo sapiens) (UniProt P0DP23); assay: CALM1 binders on microarrays, EGTA buffer, profiling panel, biochemical, small-molecule microarray, Cy5-labelled CALM1 (AID 1111); details: Cy5-CALM1 binding fluorescence, higher = more signal;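 further: labelled calmodulin applied in Tris saline Tween buffer holding calcium plus EGTA and DTT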
[15] = target: Calmodulin-1 (Homo sapiens) (UniProt P0DP23); assay: calcium-bound CALM1 binders on microarrays, profiling panel, artefact control for SMM control-protein annotation, biochemical, small-molecule microarray, Cy5-labelled CALM1, plus calcium (AID 1112); details: Cy5-CALM1 binding fluorescence, higher = more signal;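 further: score merges spot fluorescence with signal to noise from triplicate slides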
[16] = small-molecule microarray binders of probe aWnt5a, primary screen, biochemical, biotinylated probe, 635/667 nm fluorescence (AID 1113); details: higher = more signal;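 further: score merges 667 nm fluorescence intensity with signal-to-noise per printed feature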
[17] = small-molecule microarray binders of probe aShh, primary screen, biochemical, biotinylated probe, 635/667 nm fluorescence (AID 1114); details: higher = more signal;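 further: probe is biotin-labelled aShh protein from a stem cell growth factor screen; measures binding of labelled protein to compounds printed on the slide; score merges feature fluorescence at 667 nm with signal-to-noise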
[18] = small-molecule microarray binders of probe aNog, primary screen, biochemical, biotinylated probe, 635/667 nm fluorescence (AID 1115); details: higher = more signal;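 further: probe is biotinylated aNog protein used at 0.15 µg/mL for 1 h at 4 C; z-score combines 667 nm fluorescence of each spot with its signal to noise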
[19] = target: Torsin-1A-interacting protein 1 (Homo sapiens) (UniProt Q5JTV8); assay: LAP1 binders from COS7 cell lysate, primary screen, small-molecule microarray, 635/667 nm fluorescence (AID 1116); details: COS7-hLAP1 lysate binding, 635 nm fluorescence, higher = more signal
[20] = target: Alpha-bungarotoxin (Bungarus multicinctus) (UniProt P60615); assay: alpha-bungarotoxin binders on microarray, profiling panel, artefact control for SMM control protein annotation, biochemical, small-molecule microarray, Alexa647 label, 635/667 nm fluorescence (AID 1117); details: alpha-BTX-A647 binding fluorescence, higher = more signal
Alpha-bungarotoxin (Bungarus multicinctus), sequence (P60615 whole entry, looked up): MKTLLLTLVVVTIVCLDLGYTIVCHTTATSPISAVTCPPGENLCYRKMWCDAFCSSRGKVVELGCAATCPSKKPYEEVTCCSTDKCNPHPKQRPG

Follistatin-related protein 3 (Homo sapiens), sequence (O95633 whole entry, looked up): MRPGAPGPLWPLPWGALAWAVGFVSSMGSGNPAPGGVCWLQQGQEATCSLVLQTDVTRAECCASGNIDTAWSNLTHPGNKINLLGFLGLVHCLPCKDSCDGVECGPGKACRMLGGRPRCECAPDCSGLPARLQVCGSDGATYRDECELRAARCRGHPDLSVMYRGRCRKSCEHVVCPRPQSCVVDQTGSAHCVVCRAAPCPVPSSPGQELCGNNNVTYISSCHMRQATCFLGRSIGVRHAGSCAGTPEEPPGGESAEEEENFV
Epidermal growth factor receptor (Homo sapiens), sequence (P00533 whole entry, looked up): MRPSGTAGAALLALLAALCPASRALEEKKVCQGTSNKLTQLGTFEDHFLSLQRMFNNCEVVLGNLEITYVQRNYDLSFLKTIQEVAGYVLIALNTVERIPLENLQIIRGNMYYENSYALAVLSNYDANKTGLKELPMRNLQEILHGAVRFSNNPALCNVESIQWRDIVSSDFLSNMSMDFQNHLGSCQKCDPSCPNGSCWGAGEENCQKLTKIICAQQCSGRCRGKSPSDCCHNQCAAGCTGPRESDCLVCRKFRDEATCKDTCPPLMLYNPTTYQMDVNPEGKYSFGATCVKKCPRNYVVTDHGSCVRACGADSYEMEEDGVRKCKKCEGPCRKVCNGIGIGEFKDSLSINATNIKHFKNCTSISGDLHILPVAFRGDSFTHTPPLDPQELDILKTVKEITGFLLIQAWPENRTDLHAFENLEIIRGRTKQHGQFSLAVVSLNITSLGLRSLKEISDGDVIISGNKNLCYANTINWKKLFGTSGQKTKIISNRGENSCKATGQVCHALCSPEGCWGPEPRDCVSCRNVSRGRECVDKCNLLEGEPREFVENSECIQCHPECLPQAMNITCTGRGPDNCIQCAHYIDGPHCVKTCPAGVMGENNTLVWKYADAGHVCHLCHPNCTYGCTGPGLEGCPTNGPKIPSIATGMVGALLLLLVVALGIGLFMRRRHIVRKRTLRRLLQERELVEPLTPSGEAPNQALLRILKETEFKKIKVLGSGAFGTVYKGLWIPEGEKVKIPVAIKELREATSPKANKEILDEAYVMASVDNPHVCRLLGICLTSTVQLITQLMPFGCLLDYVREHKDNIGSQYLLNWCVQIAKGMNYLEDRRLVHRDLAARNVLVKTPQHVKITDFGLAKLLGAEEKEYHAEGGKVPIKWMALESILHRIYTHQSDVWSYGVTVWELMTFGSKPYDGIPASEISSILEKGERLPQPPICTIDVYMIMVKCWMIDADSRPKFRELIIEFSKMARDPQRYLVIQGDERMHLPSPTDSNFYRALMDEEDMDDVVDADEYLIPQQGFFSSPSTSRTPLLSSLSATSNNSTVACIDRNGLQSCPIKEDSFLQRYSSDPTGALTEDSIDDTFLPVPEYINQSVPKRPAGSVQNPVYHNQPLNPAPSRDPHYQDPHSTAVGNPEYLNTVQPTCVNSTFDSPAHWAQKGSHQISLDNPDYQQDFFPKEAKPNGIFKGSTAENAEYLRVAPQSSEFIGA
Left-right determination factor 2 (Homo sapiens), sequence (O00292 whole entry, looked up): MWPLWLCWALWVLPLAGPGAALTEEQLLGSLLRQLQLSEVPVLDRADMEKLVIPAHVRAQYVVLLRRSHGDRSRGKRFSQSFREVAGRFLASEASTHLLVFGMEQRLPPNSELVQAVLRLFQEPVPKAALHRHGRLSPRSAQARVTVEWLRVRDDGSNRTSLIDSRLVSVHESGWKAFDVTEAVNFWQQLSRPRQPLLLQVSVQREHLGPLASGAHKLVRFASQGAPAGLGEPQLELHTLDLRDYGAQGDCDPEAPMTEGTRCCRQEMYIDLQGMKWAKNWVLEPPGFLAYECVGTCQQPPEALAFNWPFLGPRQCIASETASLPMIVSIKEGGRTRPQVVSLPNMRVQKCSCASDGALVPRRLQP
Dickkopf-related protein 1 (Homo sapiens), sequence (O94907 whole entry, looked up): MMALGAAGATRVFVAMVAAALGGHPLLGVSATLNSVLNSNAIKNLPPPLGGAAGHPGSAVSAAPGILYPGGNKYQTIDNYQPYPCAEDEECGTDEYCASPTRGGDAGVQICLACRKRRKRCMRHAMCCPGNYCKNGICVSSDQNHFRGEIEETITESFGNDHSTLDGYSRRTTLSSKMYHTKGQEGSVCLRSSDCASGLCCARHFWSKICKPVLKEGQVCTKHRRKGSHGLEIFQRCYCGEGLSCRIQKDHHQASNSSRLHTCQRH
Fibroblast growth factor 10 (Homo sapiens), sequence (O15520 whole entry, looked up): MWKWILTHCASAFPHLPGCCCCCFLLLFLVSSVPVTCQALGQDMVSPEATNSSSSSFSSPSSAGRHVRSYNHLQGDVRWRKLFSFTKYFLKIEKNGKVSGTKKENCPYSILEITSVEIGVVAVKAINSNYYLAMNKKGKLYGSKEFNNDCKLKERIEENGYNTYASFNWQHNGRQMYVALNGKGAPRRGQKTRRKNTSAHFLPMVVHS
Torsin-1A-interacting protein 1 (Homo sapiens), sequence (Q5JTV8 whole entry, looked up): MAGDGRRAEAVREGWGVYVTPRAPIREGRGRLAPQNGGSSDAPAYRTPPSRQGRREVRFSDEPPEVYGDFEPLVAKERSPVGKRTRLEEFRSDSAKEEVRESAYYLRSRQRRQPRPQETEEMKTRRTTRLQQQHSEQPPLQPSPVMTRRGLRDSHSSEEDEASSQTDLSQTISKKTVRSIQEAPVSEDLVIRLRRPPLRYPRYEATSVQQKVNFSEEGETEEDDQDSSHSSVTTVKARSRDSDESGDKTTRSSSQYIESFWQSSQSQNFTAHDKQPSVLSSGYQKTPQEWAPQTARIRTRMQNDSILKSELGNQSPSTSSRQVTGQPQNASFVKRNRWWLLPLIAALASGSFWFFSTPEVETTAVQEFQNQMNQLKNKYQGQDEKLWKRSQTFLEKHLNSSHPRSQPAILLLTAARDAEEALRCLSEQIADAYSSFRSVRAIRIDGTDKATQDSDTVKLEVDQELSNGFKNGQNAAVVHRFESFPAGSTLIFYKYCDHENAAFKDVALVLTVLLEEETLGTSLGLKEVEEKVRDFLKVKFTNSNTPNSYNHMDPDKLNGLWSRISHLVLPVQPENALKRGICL

SMILES	composite z-score [1]	composite z-score [2]	composite z-score [3]	z-score [4]	composite z-score [5]	composite z-score [6]	composite z-score [7]	composite z-score [8]	composite z-score [9]	composite z-score [10]	composite z-score [11]	z-score [12]	composite z-score [13]	composite z-score [14]	composite z-score [15]	composite z-score [16]	composite z-score [17]	composite z-score [18]	composite z-score [19]	composite z-score [20]
CN1C(=O)C2C(C3CC3)C=C3CN(Cc4cccc(Cl)c4)[C@@H]([C@@H](O)Cc4ccccc4)C3C2C1=O (stereo not given in full)	1.11	-0.217	-0.534	-1.32 (inactive)	0.939	1.13	0.621	0.961	0.396	-0.262	1.36	-1.6	0.526	0.283	-0.469	-0.244	-0.462	-0.332	0.648	1.04
COc1ccc([Si](C)(C)[C@H]2[C@H](CCO)O[C@@]3(C(=O)N(Cc4cccc(N(C=O)c5ccccc5)c4)c4ccccc43)[C@@H]2C)cc1	1.14	-0.305	-0.777	-1.53 (inactive)	1.33	1.29	0.406	1.08	0.469	0.013	1.39	-4.84	0.393	0.909	-0.507	-0.0269	0.0723	0.0199	0.124	0.751
COc1cc(CO)cc(I)c1O[C@H]1C=C(C(=O)NCCO)C[C@@H]2O[C@H]12	0.6	0.298	0.0558	1 (inactive)	1.77	1.33	0.989	1.45	1.34	0.643	1.4	-1.32	0.873	3.38	1.48	0.055	-0.352	-0.646	1.94	2.81
CCCCC(O)C1C=CC2C(=O)N(c3ccccc3)C(=O)C2N1Nc1ccccc1 (stereo not given)	0.664	0.696	0.91	0.759 (inactive)	0.564	-0.501	-0.633	-0.293	-0.699	1.16	1.24	-0.375	-0.484	1.14	1.06	0.0153	0.232	0.331	0.721	1.45
CC(C)C(CO)N1C(=O)[C@@H]2C3C(=O)OCCC/C=C\[C@H]3OC23C=CCN(Cc2ccccc2)C(=O)[C@@H]13 (stereo not given in full)	1.38	-0.0827	0.554	-0.0848 (inactive)	0.0565	-0.54	-1.01	-0.794	-0.551	0.111	-1.78	0.537	-1.05	-0.969	0.574	-0.0643	0.254	-0.103	1.14	-1.68
CCCC#C[Si](O[C@H](CC)c1cn(Cc2ccccc2)nn1)(C(C)C)C(C)C	0.524	0.109	-0.263	-0.539 (inactive)	0.852	0.49	0.375	1.11	0.576	-0.0374	1.29	-0.283	0.631	-0.0722	-0.337	0.0799	-0.153	-0.234	0.927	1.11
O=C1c2ccccc2[C@@]2(Cc3ccccc3N(Cc3ccccc3)C2=O)[C@H](c2ccc(CO)cc2)N1Cc1ccccc1Cl	-0.493	-0.0131	0.28	-1.06 (inactive)	-0.377	-1.35	-0.804	-0.277	-0.666	0.54	-0.728	0.0868	-0.44	-0.223	0.306	-0.202	-0.412	0.105	-0.881	-0.0792
COC(=O)[C@H](Cc1ccccc1)N1CC2=CCCC=C[C@@H]2[C@H]1[C@H](O)Cc1ccccc1	1.33	-0.192	-0.306	-0.477 (inactive)	0.363	0.171	-0.244	0.525	0.29	0.702	0.216	-1.74	-0.149	1.09	-0.749	-0.0977	0.427	1.79	0.545	0.831
C[N+](C)(C)CCCC[C@@H]1NC(=O)[C@@H]2C[C@H](C(=O)NCc3ccc(F)cc3)[C@H](c3ccc(O)cc3)N2C1=O	1.12	-0.277	0.216	1.26 (inactive)	0.535	-0.933	-0.617	-0.249	0.549	-0.879	0.132	-0.0213	-0.392	-0.1	0.0305	-0.178	-0.381	-0.28	2.44	1.24
COc1ccc(C#Cc2ccc3c(c2)[C@]2(C(=O)N3)[C@H](C(=O)O)[C@H]3C(=O)O[C@H](c4ccccc4)[C@H](c4ccccc4)N3[C@@H]2c2ccccc2OCCO)cc1	1.54	-0.161	-0.126	-2.14 (inactive)	1.16	1.31	0.481	0.509	0.301	-0.658	0.263	-2.19	0.694	1.04	0.604	-0.235	0.0777	0.279	0.835	2.21
CC1CC/C=C\[C@H]2OC34C=CCN(C(C)(C)C)C(=O)[C@H]3N(CCCO)C(=O)[C@@H]4C2C(=O)O1 (stereo not given in full)	0.28	-0.107	0.4	0.964 (inactive)	-0.0987	-0.592	-0.927	-0.943	-0.863	0.406	-0.0793	-0.751	-0.19	-0.128	0.588	-0.105	0.0278	0.0215	1.42	-1.18
